According to ChEMBL document CHEMBL1961873, “Compounds: GSK PKIS; Assays: Nanosyn kinase panel” (2012):

Key:
[1] = target: Fibroblast growth factor receptor 4 (Homo sapiens) (UniProt P22455); conditions: at 1 µM;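 also: reported figure is the averaged percent inhibition of FGFR4, from the GSK PKIS kinase screening panel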
[2] = target: Tyrosine-protein kinase Fgr (Homo sapiens) (UniProt P09769); conditions: at 0.1 µM
[3] = target: Tyrosine-protein kinase Fgr (Homo sapiens) (UniProt P09769); conditions: at 1 µM
[4] = target: Vascular endothelial growth factor receptor 1 (Homo sapiens) (UniProt P17948); conditions: at 0.1 µM
Sequence of Vascular endothelial growth factor receptor 1 (Homo sapiens) (P17948 whole entry): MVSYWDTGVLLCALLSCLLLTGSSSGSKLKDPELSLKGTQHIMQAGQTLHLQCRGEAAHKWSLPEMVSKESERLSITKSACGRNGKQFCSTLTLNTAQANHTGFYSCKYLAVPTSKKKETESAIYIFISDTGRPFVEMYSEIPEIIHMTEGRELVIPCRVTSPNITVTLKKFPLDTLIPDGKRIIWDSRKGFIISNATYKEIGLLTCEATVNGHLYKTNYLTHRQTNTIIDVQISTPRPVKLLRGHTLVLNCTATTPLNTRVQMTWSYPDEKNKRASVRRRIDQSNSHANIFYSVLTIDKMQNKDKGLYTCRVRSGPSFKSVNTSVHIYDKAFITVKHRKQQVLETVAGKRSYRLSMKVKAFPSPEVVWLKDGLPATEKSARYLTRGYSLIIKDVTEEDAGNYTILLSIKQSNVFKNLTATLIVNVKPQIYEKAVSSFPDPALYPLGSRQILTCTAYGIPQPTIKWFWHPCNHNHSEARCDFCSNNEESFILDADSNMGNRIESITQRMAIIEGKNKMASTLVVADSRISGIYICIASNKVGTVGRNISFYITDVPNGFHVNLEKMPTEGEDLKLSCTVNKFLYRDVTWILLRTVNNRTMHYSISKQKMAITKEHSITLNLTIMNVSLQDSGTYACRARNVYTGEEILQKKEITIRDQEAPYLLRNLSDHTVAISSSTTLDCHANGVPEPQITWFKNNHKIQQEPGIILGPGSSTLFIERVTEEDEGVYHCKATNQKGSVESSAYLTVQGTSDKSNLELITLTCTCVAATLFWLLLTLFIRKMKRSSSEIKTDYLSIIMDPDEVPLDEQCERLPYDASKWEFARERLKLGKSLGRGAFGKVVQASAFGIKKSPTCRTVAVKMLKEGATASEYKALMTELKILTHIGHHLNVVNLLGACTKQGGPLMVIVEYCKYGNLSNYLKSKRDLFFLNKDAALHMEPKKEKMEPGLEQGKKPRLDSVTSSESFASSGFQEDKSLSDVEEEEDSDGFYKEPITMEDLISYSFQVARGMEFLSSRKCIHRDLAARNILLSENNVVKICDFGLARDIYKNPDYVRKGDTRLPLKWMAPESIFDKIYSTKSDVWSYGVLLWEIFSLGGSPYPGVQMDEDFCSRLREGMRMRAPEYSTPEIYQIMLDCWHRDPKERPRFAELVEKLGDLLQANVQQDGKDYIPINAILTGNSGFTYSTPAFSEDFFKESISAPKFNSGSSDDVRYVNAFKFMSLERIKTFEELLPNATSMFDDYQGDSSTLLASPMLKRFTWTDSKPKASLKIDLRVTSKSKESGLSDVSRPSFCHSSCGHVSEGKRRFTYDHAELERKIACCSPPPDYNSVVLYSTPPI

[5] = target: Vascular endothelial growth factor receptor 1 (Homo sapiens) (UniProt P17948); conditions: at 1 µM
[6] = target: Receptor-type tyrosine-protein kinase FLT3 (Homo sapiens) (UniProt P36888); conditions: at 0.1 µM
[7] = target: Receptor-type tyrosine-protein kinase FLT3 (Homo sapiens) (UniProt P36888); conditions: at 1 µM
[8] = system: T1, Receptor-type tyrosine-protein kinase FLT3 (Homo sapiens), P36888 [D835Y]; conditions: at 0.1 µM
T1 sequence (whole entry): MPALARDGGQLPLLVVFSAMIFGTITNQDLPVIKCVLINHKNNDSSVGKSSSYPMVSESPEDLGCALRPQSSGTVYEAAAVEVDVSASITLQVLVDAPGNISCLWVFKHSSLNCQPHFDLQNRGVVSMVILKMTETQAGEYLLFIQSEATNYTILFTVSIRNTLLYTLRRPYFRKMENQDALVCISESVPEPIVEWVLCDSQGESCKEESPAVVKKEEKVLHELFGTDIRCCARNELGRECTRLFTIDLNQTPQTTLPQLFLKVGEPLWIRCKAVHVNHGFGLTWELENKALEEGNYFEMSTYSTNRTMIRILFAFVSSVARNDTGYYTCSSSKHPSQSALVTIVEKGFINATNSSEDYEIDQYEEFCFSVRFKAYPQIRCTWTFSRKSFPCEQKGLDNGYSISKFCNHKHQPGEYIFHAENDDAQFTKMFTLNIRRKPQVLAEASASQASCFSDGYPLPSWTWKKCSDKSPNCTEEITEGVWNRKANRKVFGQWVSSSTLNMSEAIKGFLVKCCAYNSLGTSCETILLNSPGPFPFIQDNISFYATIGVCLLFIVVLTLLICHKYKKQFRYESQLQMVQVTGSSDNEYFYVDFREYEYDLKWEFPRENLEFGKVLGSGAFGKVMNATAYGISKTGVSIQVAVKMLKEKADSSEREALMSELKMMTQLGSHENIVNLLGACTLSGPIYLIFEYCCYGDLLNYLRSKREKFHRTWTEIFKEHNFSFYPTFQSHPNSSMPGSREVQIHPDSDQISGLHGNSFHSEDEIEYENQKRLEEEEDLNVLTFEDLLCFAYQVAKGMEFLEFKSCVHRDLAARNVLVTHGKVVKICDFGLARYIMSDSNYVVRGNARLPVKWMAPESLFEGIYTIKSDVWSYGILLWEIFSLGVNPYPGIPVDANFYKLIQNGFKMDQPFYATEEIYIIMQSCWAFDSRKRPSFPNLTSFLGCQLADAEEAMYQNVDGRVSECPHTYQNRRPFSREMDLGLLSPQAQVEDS

[9] = target: Non-receptor tyrosine-protein kinase TYK2 (Homo sapiens) (UniProt P29597); conditions: at 1 µM;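 also: values are mean percent inhibition of TYK2 kinase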
Sequence of Non-receptor tyrosine-protein kinase TYK2 (Homo sapiens) (P29597 whole entry): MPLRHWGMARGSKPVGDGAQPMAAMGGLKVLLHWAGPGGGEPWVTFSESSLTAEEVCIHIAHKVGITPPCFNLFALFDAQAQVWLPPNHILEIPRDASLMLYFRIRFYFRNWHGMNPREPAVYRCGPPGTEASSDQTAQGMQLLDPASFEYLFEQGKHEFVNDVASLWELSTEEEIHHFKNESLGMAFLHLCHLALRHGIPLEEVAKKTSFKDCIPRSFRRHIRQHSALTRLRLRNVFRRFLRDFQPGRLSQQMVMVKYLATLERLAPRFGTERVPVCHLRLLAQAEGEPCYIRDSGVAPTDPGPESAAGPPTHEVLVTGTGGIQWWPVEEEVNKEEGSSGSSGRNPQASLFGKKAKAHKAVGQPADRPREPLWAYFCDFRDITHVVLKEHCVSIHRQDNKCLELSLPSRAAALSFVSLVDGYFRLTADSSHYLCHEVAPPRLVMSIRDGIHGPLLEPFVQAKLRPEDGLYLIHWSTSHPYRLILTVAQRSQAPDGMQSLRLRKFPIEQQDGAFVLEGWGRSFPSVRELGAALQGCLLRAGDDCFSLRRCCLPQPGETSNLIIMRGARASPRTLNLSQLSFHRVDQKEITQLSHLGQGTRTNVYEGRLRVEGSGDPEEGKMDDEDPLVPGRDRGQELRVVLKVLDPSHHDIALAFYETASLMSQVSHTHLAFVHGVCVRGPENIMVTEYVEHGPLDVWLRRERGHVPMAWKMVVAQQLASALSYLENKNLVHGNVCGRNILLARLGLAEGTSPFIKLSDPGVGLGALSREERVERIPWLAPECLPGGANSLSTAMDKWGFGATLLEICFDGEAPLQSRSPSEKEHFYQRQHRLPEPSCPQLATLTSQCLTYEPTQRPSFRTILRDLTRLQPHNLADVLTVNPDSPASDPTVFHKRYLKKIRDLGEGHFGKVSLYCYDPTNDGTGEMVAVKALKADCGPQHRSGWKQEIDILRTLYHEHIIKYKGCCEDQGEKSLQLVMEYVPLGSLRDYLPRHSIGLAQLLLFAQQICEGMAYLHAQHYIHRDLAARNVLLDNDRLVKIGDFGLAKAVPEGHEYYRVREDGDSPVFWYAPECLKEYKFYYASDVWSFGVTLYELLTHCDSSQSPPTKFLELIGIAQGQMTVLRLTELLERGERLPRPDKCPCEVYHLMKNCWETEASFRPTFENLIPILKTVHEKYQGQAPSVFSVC

[10] = target: T2, Tyrosine-protein kinase receptor TYRO3 (Homo sapiens) (UniProt Q06418); conditions: at 0.1 µM
T2 sequence (whole entry): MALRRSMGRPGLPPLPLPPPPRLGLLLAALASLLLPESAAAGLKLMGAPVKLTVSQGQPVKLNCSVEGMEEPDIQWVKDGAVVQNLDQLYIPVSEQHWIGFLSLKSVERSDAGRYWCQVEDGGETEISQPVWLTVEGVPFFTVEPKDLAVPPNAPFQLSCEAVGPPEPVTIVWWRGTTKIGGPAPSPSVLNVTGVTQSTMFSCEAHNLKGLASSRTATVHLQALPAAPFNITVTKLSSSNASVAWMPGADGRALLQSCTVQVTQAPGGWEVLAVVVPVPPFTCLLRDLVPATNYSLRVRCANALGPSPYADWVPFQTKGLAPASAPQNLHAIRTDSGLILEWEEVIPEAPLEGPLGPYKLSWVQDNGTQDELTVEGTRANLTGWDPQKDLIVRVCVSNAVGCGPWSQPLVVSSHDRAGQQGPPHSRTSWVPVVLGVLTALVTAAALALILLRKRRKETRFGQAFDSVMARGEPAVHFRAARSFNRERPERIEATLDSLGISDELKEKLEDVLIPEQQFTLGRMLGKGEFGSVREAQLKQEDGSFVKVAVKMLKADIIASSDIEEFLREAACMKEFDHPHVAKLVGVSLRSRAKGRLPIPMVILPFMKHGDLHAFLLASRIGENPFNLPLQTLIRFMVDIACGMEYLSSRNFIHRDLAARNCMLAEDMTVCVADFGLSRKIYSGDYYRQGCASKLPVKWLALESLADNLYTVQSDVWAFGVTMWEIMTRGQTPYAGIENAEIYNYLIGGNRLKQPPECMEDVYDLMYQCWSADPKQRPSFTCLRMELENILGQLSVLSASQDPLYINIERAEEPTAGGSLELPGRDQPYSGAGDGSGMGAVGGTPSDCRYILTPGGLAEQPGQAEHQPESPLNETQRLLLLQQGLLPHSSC

[11] = target: T2, Tyrosine-protein kinase receptor TYRO3 (Homo sapiens); conditions: at 1 µM
[12] = target: Tyrosine-protein kinase Yes (Homo sapiens) (UniProt P07947); conditions: at 0.1 µM
Sequence of Tyrosine-protein kinase Yes (Homo sapiens) (P07947 2-543 limits assumed): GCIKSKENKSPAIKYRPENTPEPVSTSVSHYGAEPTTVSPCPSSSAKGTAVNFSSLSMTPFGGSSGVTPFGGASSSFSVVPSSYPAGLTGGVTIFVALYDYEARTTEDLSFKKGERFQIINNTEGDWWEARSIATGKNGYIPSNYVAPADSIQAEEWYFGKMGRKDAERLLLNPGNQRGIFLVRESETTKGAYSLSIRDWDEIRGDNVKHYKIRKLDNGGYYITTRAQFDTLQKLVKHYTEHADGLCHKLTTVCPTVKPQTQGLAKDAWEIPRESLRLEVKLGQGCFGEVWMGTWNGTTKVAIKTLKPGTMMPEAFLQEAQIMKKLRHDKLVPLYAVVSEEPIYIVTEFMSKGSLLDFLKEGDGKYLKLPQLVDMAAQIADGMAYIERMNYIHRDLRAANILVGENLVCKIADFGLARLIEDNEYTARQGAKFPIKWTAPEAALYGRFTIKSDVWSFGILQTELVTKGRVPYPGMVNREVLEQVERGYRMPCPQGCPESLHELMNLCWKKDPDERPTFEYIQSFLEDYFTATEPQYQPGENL

[13] = target: Tyrosine-protein kinase Yes (Homo sapiens) (UniProt P07947); conditions: at 1 µM
[14] = target: T3, Tyrosine-protein kinase ZAP-70 (Homo sapiens) (UniProt P43403); conditions: at 0.1 µM
T3 sequence (whole entry): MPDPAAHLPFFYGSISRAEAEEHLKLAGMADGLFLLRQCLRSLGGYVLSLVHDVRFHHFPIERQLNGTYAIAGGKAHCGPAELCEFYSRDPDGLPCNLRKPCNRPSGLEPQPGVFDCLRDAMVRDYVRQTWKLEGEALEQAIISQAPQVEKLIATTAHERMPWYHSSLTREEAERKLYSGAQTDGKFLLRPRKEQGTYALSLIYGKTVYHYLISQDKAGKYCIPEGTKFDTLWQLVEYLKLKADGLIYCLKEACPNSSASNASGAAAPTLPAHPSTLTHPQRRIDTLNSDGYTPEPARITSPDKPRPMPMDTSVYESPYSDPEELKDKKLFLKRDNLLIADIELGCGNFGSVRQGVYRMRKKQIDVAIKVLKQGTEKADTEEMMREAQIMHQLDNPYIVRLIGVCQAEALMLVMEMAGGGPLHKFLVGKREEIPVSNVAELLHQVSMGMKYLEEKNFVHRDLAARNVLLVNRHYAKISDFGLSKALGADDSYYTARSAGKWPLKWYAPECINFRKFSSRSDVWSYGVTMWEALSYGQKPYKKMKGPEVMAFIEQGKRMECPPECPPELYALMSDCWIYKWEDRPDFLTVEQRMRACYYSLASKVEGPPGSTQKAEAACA

[15] = target: T3, Tyrosine-protein kinase ZAP-70 (Homo sapiens); conditions: at 1 µM
[16] = target: Serine/threonine-protein kinase B-raf (Homo sapiens) (UniProt P15056); conditions: at 0.1 µM
[17] = target: Serine/threonine-protein kinase B-raf (Homo sapiens) (UniProt P15056); conditions: at 1 µM
[18] = system: Serine/threonine-protein kinase B-raf (Homo sapiens), P15056 [V600E]; conditions: at 0.1 µM
[19] = system: Serine/threonine-protein kinase B-raf (Homo sapiens), P15056 [V600E]; conditions: at 1 µM
[20] = target: RAF proto-oncogene serine/threonine-protein kinase (Homo sapiens) (UniProt P04049); conditions: at 0.1 µM;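 also: values are mean CRAF kinase inhibition from profiling of the GSK Published Kinase Inhibitor Set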
Sequence of RAF proto-oncogene serine/threonine-protein kinase (Homo sapiens) (P04049 whole entry): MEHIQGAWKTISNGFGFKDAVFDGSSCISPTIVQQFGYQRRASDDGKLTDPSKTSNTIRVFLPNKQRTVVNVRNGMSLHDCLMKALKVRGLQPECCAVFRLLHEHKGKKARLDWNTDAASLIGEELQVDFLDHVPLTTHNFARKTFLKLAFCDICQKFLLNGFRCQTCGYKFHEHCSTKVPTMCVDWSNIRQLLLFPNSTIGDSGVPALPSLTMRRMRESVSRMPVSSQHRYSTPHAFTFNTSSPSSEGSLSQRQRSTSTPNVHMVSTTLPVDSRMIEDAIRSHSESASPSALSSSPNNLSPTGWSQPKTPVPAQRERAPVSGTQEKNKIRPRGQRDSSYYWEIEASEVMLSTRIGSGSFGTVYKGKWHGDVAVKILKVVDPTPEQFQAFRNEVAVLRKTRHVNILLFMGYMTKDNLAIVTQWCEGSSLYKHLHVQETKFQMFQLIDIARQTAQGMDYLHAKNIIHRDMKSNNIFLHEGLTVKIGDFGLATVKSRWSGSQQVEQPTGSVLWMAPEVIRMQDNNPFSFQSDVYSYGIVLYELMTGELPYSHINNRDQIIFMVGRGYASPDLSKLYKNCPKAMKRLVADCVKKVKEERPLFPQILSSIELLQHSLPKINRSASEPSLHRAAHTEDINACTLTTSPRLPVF

Sequence of Tyrosine-protein kinase Fgr (Homo sapiens) (P09769 2-529 limits assumed): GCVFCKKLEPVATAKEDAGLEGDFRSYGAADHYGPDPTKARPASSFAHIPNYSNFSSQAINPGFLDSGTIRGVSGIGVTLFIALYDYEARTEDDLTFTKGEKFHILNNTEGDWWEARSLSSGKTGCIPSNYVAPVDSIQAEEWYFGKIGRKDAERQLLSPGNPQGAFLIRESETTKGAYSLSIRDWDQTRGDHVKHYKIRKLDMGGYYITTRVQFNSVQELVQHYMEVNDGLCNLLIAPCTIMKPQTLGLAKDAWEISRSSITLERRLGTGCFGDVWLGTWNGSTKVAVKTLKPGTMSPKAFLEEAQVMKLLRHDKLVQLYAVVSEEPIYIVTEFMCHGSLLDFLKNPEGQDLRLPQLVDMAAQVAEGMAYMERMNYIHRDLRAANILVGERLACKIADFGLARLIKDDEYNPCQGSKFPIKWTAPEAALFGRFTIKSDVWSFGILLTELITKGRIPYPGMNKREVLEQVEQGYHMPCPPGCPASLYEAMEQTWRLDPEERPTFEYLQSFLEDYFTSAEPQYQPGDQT
Sequence of Fibroblast growth factor receptor 4 (Homo sapiens) (P22455 22-802 limits assumed): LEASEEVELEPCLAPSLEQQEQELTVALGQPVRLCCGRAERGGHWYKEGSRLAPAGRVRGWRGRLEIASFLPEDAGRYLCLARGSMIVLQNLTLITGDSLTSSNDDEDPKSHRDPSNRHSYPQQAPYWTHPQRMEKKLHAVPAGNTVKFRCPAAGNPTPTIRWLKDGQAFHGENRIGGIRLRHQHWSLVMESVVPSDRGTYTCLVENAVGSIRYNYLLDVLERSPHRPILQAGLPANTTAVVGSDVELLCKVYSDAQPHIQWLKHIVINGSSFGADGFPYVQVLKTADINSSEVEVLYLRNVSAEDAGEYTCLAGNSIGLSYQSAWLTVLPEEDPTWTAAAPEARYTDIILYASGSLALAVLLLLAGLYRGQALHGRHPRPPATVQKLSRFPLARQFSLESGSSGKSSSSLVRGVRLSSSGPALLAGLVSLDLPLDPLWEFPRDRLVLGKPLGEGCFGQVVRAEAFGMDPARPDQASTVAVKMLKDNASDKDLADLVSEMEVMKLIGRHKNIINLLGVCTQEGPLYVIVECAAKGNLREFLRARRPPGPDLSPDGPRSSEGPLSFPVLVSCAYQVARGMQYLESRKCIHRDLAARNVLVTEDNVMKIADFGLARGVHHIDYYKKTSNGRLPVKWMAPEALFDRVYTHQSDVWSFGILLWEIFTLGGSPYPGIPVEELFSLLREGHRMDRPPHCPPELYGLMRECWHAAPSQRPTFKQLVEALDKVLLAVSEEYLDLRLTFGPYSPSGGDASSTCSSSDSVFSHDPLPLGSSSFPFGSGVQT

Structure (SMILES) | inhibition [1] [%] | inhibition [2] [%] | inhibition [3] [%] | inhibition [4] [%] | inhibition [5] [%] | inhibition [6] [%] | inhibition [7] [%] | inhibition [8] [%] | inhibition [9] [%] | inhibition [10] [%] | inhibition [11] [%] | inhibition [12] [%] | inhibition [13] [%] | inhibition [14] [%] | inhibition [15] [%] | inhibition [16] [%] | inhibition [17] [%] | inhibition [18] [%] | inhibition [19] [%] | inhibition [20] [%]
CCOc1nccc2c1nc(-c1nonc1N)n2CC | 4.2 | 6.66 | 5.06 | 2.14 | 2.02 | 0.14 | 1.3 | -2.2 | 1.21 | 3.25 | 5.64 | 2.27 | 6.31 | 2.73 | 1.9 | 2.88 | 2.64 | 3.44 | 2.45 | -1.34
CN(C)CCCn1c(-c2nonc2N)nc2cnccc21 | 1.11 | 1.37 | 2.22 | 1.09 | 2.77 | 2.53 | 1.85 | -5.34 | -2.04 | 1.74 | 1.97 | 0.2 | 0.44 | 1.32 | 0.96 | 5.59 | 6.07 | 5.51 | 5.34 | 7.16
Nc1nccc(-c2c(-c3ccc(F)cc3)ncn2CCCN2CCOCC2)n1 | -1.03 | 2.89 | 3.22 | 0.15 | -0.18 | -0.59 | 3.31 | -5.08 | -1.83 | 3.82 | 5.61 | 2.87 | 9.05 | -2.08 | 1.23 | 5.83 | 6.07 | 6.08 | 7.12 | 11.6
CN1CCN(C(=O)c2ccc(NC(=O)Nc3ccc(N(C)c4ccnc(Nc5ccc(CS(C)(=O)=O)cc5)n4)cc3)cc2)CC1 | 3.43 | 5.31 | 26.3 | 21.4 | 43.5 | 64.7 | 83.9 | 0.6 | 21.6 | 2.23 | 21.9 | 2.29 | 16.2 | 2.02 | 5.2 | 2.69 | 14.5 | 3.84 | 11.8 | 2.58
CN(c1ccc(NC(=O)Nc2ccc(OC(F)(F)F)cc2)cc1)c1ccnc(Nc2cccc(S(N)(=O)=O)c2)n1 | 2.57 | 13.8 | 57.2 | 44.4 | 96.1 | 28.6 | 87.4 | 2.56 | -2.45 | 3.15 | 27.2 | 15.5 | 65.2 | -0.16 | 3.87 | 5.02 | 22.7 | 4.82 | 18 | -2.25
Cc1nc(-c2ccccc2)n2nc(NCCCN3CCOCC3)ncc12 | 3.35 | 2.33 | 4.11 | 2.94 | -1.07 | 2.39 | 4.33 | -0.33 | 0.82 | 0.92 | 2.63 | 0.53 | 6.58 | 0.35 | 0.63 | 3.54 | 7.13 | 4.13 | 4.57 | 8.88
N#Cc1cccc(Nc2nccc(-c3cnn4ncccc34)n2)c1 | 5.22 | 11.1 | 41.7 | 8.37 | 28.3 | 18.5 | 68 | 7.57 | 11 | 7.97 | 47.8 | 5.64 | 37 | 3.19 | 13.3 | 19.5 | 65.2 | 18.8 | 65 | -0.47
